From PubChem BioAssay
Most compounds without a hit are left out; they make up all but 5.7% or so of the library.
ClpP mod: qHTS Assay for Activators of ClpP; ATP-dependent Clp protease proteolytic subunit (Bacillus subtilis (strain 168)), P80244; actives 1.9% (n = 340,000); AID 651965, 2013; purified B. subtilis ClpP, FRET peptide cleavage, 20 min; Potency, µM (series often up to 57.5 µM), without a hit: at the highest dose activity change, negative = active; active = well fitted falling curve with a large enough effect; inconclusive = small, poorly fitted or top-dose-only effect; inactive = no such curve, though single readings can be large or run the other way; also: potency is read from the fitted curve at half-maximal effect; the source files actives as falling curves though it sought activators and does not explain the sign; nearly all actives have a fitted effect of over 65% in size
Target sequence (P80244 whole entry, looked up): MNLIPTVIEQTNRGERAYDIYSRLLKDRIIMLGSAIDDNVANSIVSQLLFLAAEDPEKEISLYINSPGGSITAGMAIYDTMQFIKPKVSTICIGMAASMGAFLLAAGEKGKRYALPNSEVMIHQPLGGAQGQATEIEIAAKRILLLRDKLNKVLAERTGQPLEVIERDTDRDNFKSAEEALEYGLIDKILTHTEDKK
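Purified B. subtilis ClpP, 10 microg/mL final in Tris/HCl pH8 with KCl, BSA, glycerol and Tween-20, cleaved an Abz/nitrotyrosine-quenched decapeptide. Fluorescence (ex 320, em 430) was read at 0 and 20 min at room temperature. Delta was normalized to 5.8 microM ADEP and DMSO/no-enzyme controls.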
HEK293 tox: cytotoxicity in counter-screen for GLP-1R inverse agonists; HEK293 cAMP-luciferase reporter cells, luminescence, 24 h; Potency, µM (doses to about 38.3 µM), for inactives: at the highest dose activity change, negative = inhibition, usual class: inhibitors; actives 0.13% (n = 410,000);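 also: loss of luciferase light is scored as toxicity; potency is read from the fitted curve at half-maximal effect; % is scaled to controls: 0 for no effect and ±100 for the full control effect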
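Here, cytotoxicity is scored as loss of luminescence. The MLSMR collection was tested on cells seeded in medium containing 10% Nu serum, with a 24 hr compound exposure preceded by 12 hours of culture.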
D3 ag: activates the human D3 dopamine receptor; P35462; D3R DiscoveRx beta-arrestin cells, luminescence, 90 min; max activation, %; actives 0.58% (n = 410,000); in the data active = max activation above about 30%; also: 0% is about no effect
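Cells at 1500/well, incubated overnight, then treated with pinned compounds (dopamine as control) for 90 min at 37 degrees C. DiscoveRx reagent added for 30 - 60 minutes at room temperature; luminescence read.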
GLP-1R inv ag: inverse agonists of human GLP-1 receptor; P43220; HEK293 GLP-1R CRE-luciferase, luminescence, 24 h; GLP-1R form is constitutively active; Potency, µM (doses to about 38.3 µM), for inactives: top-dose activity change, negative = inhibition, most hits filed as inhibitors; actives 1.6% (n = 410,000); AID 624417; also: potency is read from the fitted curve at half-maximal effect; % is scaled to controls: 0 for no effect and ±100 for the full control effect; nearly all actives have a fitted effect of over 55% in size
Target sequence (P43220 whole entry, looked up): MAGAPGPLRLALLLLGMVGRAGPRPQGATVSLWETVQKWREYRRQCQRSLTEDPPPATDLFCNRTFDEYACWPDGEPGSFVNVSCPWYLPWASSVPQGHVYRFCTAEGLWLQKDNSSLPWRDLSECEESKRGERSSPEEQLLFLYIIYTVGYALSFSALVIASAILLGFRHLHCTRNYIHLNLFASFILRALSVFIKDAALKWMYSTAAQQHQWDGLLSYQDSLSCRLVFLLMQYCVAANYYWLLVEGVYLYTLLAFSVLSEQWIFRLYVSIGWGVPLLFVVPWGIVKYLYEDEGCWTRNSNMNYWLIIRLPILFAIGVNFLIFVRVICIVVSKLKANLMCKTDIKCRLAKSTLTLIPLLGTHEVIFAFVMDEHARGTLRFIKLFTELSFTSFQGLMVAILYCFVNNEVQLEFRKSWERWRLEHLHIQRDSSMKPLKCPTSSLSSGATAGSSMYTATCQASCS
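Cells are plated, allowed 12 hours at 37 deg C, then treated with compounds for 24 hr before luciferase detection reagent is added and luminescence is read after 12 min at room temperature. The HEK293 line carries constitutively active GLP-1R with a cAMP-responsive reporter.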
GLP1R ag: GLP-1 receptor (human) agonism. P43220. HEK293 GLP-1R CRE-luciferase, luminescence, 4-6 h; cells express a hypersensitive GLP-1R form. Potency, µM (highest dose often 45.6 µM), for inactives: top-dose activation, hits mostly activators. actives 0.007% (n = 380,000). AID 624172; also: potency is read from the fitted curve at half-maximal effect; % of control where 0% means no effect
D3 antag: blocks the human D3 dopamine receptor; max response, negative = inhibition, %; D3R cells, DiscoveRx beta-arrestin luminescence, antagonist mode; stronger effect = lower value; AID 652054; actives 2.5% (n = 360,000); P35462; in the data active = max response below about -50%; inconclusive = no clear call, values can overlap the other calls; also: % is scaled to controls: 0 for no effect and ±100 for the full control effect
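Cells expressing the human receptor were seeded at 1500 cells/well, incubated overnight at 37 degrees C in 5% CO2, then exposed to library compounds with dopamine controls for 90 minutes at 37 degrees C before luminescent detection.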
* marks the source's active call; other numbers are inactive results; ? = inconclusive; · = no result given. Unless noted, calls follow the shape of the dose curve; as a rule, active = well fitted curve in the direction sought with a large enough effect; inconclusive = small, poorly fitted or top-dose-only effect, or another doubt; inactive = no such curve, though single readings can be large; an effect the other way counts as inactive or inconclusive.

SMILES | ClpP mod | HEK293 tox | D3 ag | GLP-1R inv ag | GLP1R ag | D3 antag
O=C(Oc1c(CN2CCOCC2)cc(Cl)c2cccnc12)c1ccccc1Br | -1% | ? | -28 | ? | 7% | -80*
CC(C)n1cc(CN2CCC(n3nccc3NC(=O)CCCc3ccccc3)CC2)cn1 | 1% | -2% | -39 | 9% | -19% | -69*
N#CCC(=O)Nc1ccc(C(=O)NNC(=O)CCN2CCN(c3ccccc3)CC2)cc1 | -3% | 5% | 0 | 1% | 0% | -83*
O=C(NCC1CCCO1)C1CCCN(S(=O)(=O)c2ccc(F)cc2)C1 (stereo not drawn) | -2% | 11% | 0 | -3% | 4% | -11
Cc1ccc2c(c1)C(=O)C(=O)N2Cc1ccc(F)cc1 | -1% | -5% | -32 | 3% | 0% | ?
C[C@H]1CN([C@@H](C)CO)C(=O)CCCn2nncc2CO[C@H]1CN(C)C(=O)NC1CCCCC1 | 2% | 7% | 9 | 4% | -1% | -8
CCOC(=O)Cc1cc(=O)n2[nH]c(-c3ccc(C)cc3)cc2n1 | ? | 9% | -4 | 5% | -5% | -8
CCOc1ccc(S(=O)(=O)NCCc2csc(-c3ccc(Cl)cc3)n2)cc1 | -9% | -7% | 6 | ? | · | ·
O=C(NCc1cccc(Cl)c1)c1ccc2c(Cl)c3c(nc2c1)CCCC3 | -10% | 2% | -6 | -11% | 1% | ·
CNCCC(Oc1ccccc1OC)c1ccccc1 (stereo not drawn) | -3% | 12% | -16 | ? | 5% | 8
CCc1nn(CC(=O)NCCc2ccc(OC)cc2OC)c(=O)c2cc3sccc3n12 | -4% | 11% | -16 | 2% | · | ·
CCCCNCCCOc1cccc(Cl)c1Cl | -3% | ? | -21 | 7.9µM* | -1% | -81*
O=C(Nc1ccc2snnc2c1)Nc1cccc2ccccc12 | -5% | ? | -3 | 10µM* | -17% | -10
Cc1cccc(CS(=O)(=O)c2ncc(Cl)c(C(=O)Nc3nnc(C(C)C)s3)n2)c1 | -1% | ? | -20 | ? | -8% | -62*
CC(C)(CN1CCCN(CC(C)(C)C(=O)O)C1=O)C(=O)O | -2% | -5% | 0 | 6% | 0% | -19
CC1CCC(NC(=O)c2ccc3c(c2)OCO3)CC1 (stereo not drawn) | -3% | -2% | 0 | 4µM* | 0% | -5
CCOC(=O)c1c(-c2ccc(C)cc2)csc1NC(=O)c1ccc(N2C(=O)CCC2=O)cc1 | 117% | -1% | 1 | -14% | 2% | 10
COc1cc(S(=O)(=O)N2CCN(C)CC2)ccc1Cl | -3% | 0% | 0 | 1% | -9% | -87*
CCc1ccc2c(c1)c(=O)c(C(=O)c1ccccc1)cn2CC(=O)Nc1ccc(C)c(Cl)c1 | -2% | -9% | -11 | 0% | 0% | ·
COc1ccccc1C(=O)Nc1nc(-c2ccc3c(c2)OCCO3)cs1 | 25µM* | 0% | 18 | ? | -2% | 128
CC(C)CC1NC(=O)c2cccnc2-n2c1nc1ccccc1c2=O (stereo not drawn) | -7% | 5% | -3 | 6% | -1% | -24
CCN(C(=O)COc1ccc(C(C)=O)cc1)c1cccc2ccccc12 | ? | 17% | -7 | ? | 2% | -72*
CC(C)(C)C1CCC(OCC(O)CN2CCN(Cc3ccccc3)CC2)CC1 (stereo not drawn) | 2% | ? | -7 | -49% | 17% | ?
CSc1nc(NCC(C)C)c2c3c(sc2n1)CN(C)CC3 | ? | 31% | -11 | 22% | 6% | -72*
COc1ccc(-c2noc(CCC(=O)NCCCN3CCN(c4ccccc4F)CC3)n2)cc1 | 0% | -1% | -13 | ? | 11% | -95*
SMILES | ClpP mod | HEK293 tox | D3 ag | GLP-1R inv ag | GLP1R ag | D3 antag
CCN1CCC[C@@H]1CNC(=O)c1cc(S(=O)(=O)CC)ccc1OC | · | · | · | · | 0% | ·
CCOC(=O)N1CCc2c(sc3ncn(C)c(=O)c23)C1 | · | 6% | 6 | 27% | 11% | 1
CCc1ccccc1OCCCCN1CCCCC1 | 2% | -3% | -15 | -28% | -4% | -87*
CN(C)CCCNC(=O)C(=O)Nc1ccc2c(c1)N(S(=O)(=O)c1cccs1)CCC2 | 1% | -28% | -10 | -72% | -3% | 3
Cc1ccc(NC(=O)[C@H](NC(=O)[C@@H]2Cc3ccccc3CN2)c2ccccc2)cc1C | -2% | -22% | -21 | -29% | -2% | -101*
COCCNC(=O)c1cc2c(-c3ccccc3F)nn(C)c2s1 | 25µM* | -1% | -5 | 20% | -1% | -9
CCc1cccc(C)c1NC(=O)C1CCCN1S(=O)(=O)c1cccc2nsnc12 (stereo not drawn) | 1% | -2% | 1 | -1% | · | ·
CCOC(=O)N1CCC(N2CCN(S(=O)(=O)CC)CC2)CC1 | 1% | -1% | -5 | -5% | 6% | -133*
COC(=O)c1ccccc1NC(=O)CCS(=O)(=O)c1ccc(Br)s1 | ? | 8% | 1 | -9% | 15% | -52*
COc1cc(C(=O)NCC(c2ccccc2)N(C)C)ccc1OCc1c(C)noc1C (stereo not drawn) | -1% | -6% | -26 | -22% | -2% | -100*
COc1ccccc1Oc1nc(-c2ccccc2)cc(C)c1S(C)(=O)=O | 25µM* | -6% | -8 | ? | 5% | -9
Clc1nnc(N/N=C/c2ccccc2)c2ccccc12 | -2% | ? | 4 | ? | 23% | -9
CCN(CC)CCOc1ccc2nc(N(C)C)sc2c1 | -4% | 77% | 1 | ? | 14% | -59*
COCCNC(=O)c1onc(CCl)c1C(=O)OC | -1% | -8% | -13 | -13% | 2% | -29
Cn1nnc2c(NCc3c(F)cccc3F)ncnc21 | 0% | 5% | 2 | -4% | · | ·
COc1ccc(CC(=O)NCC2CCCN(Cc3ccc(OC(F)(F)F)cc3)C2)cc1 (stereo not drawn) | · | -1% | -7 | 10µM* | 21% | -23
CCc1ccc(OCC(O)CN2CCN(c3ccccn3)CC2)cc1 (stereo not drawn) | -1% | -2% | 24 | ? | -2% | -27
CCOC(=O)c1c(CN2CCN(c3ccccc3)CC2)oc2cc(Br)c(O)cc12 | -1% | -20% | 0 | -10% | 13% | -13
CCN1CCN(CC(O)COc2cccc(OC)c2)CC1 (stereo not drawn) | ? | 4% | 4 | -23% | 6% | 30
